According to patent US10344301, “Mutants of the bacteriophage lambda integrase” (AGENCY FOR SCIENCE, TECHNOLOGY AND RESEARCH):

T1: I43F C2 integrase (Bacteriophage lambda, UniProt P03700 SEQ:1-356, I43F)
T1 sequence: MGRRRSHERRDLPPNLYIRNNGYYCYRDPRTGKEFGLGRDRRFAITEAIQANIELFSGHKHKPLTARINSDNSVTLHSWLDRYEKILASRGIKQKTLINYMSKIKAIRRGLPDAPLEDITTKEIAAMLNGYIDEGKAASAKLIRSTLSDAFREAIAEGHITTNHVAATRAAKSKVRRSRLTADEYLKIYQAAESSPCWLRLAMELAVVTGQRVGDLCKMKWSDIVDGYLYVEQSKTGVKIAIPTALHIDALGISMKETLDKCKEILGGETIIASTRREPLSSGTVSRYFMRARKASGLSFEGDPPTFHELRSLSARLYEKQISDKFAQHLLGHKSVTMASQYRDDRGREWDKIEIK

B1: attH4X ; attP4X (dsDNA ; dsDNA)
DNA 1: ACGCTTTATTTCATTAAGTTG
DNA 2: CAACTTAATGAAATAAAGCGT
DNA 3: CAGCTTTATTTCATTAAGTTG
DNA 4: CAACTTAATGAAATAAAGCTG
B2: attB ; attP (dsDNA ; dsDNA)
DNA 1: CTGCTTTTTTATACTAACTTG
DNA 2: CAAGTTAGTATAAAAAAGCAG
DNA 3: CAGCTTTTTTATACTAAGTTG
DNA 4: CAACTTAGTATAAAAAAGCTG
B3: attH ; attPH (dsDNA ; dsDNA)
DNA 1: CTGCTTTCTTATACCAAGTGG
DNA 2: CCACTTGGTATAAGAAAGCAG
DNA 3: CAGCTTTCTTATACCAAGTTG
DNA 4: CAACTTGGTATAAGAAAGCTG

Biological target: T1, I43F C2 integrase
Assay: IVT; E319G removed from C3
Conditions: tags: PURExpress IVT

Binder	binding signal [fold reduced vs C3]
B1	~3
B2	~3
B3	~3
